Source: PubChem
Sampled rows, rich in hits. Any-hit rate of the full collection: about 12%.
BAZ2B block – blocks human BAZ2B | Q9UIF8 | AlphaScreen BAZ2B-H3K14Ac peptide displacement | Potency, µM (doses to about 114 µM), for inactives: at the top dose activity change, negative = inhibition, actives largely listed as inhibitors | hit rate 4.4% among 360,000; note: % is set by controls: 0 for no effect and ±100 for the full control effect; nearly all actives have a fitted effect of over 60% in size
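Protein-peptide AlphaScreen: BAZ2B 50 nM, b-H3K14Ac 50 nM, 1x PBS pH 7.4 + 0.01% Tween-20. Preincubation 30 min RT; cpd 30 min RT (top 110 uM); beads 20 min RT, light-protected.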
Sfp PPTase inh – Sfp phosphopantetheinyl transferase inhibition; hit rate 3.5% among 310,000; Biochemical Sfp PPTase activity, qHTS; Potency, µM, inactives show largest response in the series, negative = inhibition, most hits filed as inhibitors;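 note: the enzyme is Sfp with the accession as filed and its product quenches rhodamine fluorescence; 0% = enzyme reaction without inhibitor and -100% = no enzyme wells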
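After 15 min at room temperature with compound, 15 nM Sfp received 5 uM rhodamine-CoA plus 12.5 uM BHQ-2-ybbR (50 mM Hepes pH 7.6, 10 mM MgCl2). Rate came from the fluorescence difference over 30 min, ex 525/em 598 nm.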
HP1b chromo inh – HP1-beta chromodomain-methylated histone interaction inhibition | P83916 | AlphaScreen HP1-beta / biotin-H3K9me3 peptide binding | Potency, µM (highest dose often 114 µM), without a hit: at the top dose activity change, negative = inhibition, hits mostly inhibitors | hit rate 0.56% among 390,000; note: nearly all actives have a fitted effect of over 70% in size
Target sequence (P83916 whole entry, looked up): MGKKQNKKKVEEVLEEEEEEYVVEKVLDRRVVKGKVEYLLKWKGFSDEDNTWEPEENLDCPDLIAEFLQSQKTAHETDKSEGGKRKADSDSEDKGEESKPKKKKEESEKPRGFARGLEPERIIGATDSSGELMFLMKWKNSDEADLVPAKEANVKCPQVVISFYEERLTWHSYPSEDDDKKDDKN
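Compound inhibition of the preformed complex between 50 nM HP1-beta and 50 nM biotinylated H3K9me3 peptide was read by AlphaScreen. Buffer was PBS pH 7.4 with 0.01% Tween-20. Incubations ran 30 min at room temperature, with 10 ug/mL donor/acceptor beads.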
JMJD2A Tudor – inhibitors of human JMJD2A Tudor domain | AlphaScreen JMJD2A-Tudor / H3K4me3 peptide binding | O75164 | AID 504339 | hit rate 4.4% among 390,000 | Potency, µM (highest dose often 114 µM), for inactives: at the highest dose activity change, negative = inhibition, most hits filed as inhibitors; note: % is set by controls: 0 for no effect and ±100 for the full control effect; nearly all actives have a fitted effect of over 50% in size
G9a inh – G9a (human) methyltransferase inhibition. hit rate 8.8% among 350,000. Q96KQ7. Potency, µM (titrated, usually from 102 µM), without a hit: top-dose activity, negative = inhibition, hits mostly inhibitors. AID 504332. G9a H3K9 monomethylation, AlphaScreen, 2 h; note: % is set by controls: 0 for no effect and ±100 for the full control effect; nearly all actives have a fitted effect of over 75% in size
Target sequence (Q96KQ7 913-1193 limits assumed): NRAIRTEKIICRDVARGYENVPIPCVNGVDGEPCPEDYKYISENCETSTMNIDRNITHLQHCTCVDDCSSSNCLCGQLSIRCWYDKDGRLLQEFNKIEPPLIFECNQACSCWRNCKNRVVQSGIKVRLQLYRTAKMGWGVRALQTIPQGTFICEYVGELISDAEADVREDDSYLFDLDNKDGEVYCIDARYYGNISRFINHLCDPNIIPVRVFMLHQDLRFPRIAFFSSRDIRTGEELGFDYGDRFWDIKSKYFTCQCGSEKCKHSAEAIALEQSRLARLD
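Chemiluminescent proximity detection of H3K9 monomethylation, read after 10 min bead incubation in the dark. Reaction: 20 nM G9a, 500 nM biotin-H3K9 peptide, 20 uM SAM cofactor, 2 h, room temperature, following 15 min enzyme-compound preincubation.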
Starred values were filed as active, the others as inactive; ? = inconclusive; . = no result shown; ! = not confirmed by another sample; [ ] = remark or other dose. Calls come from the whole dose curve; as a rule, active = well fitted curve in the direction sought with a large enough effect; inconclusive = small, poorly fitted or top-dose-only effect, or another doubt; inactive = no such curve, though single readings can be large; an effect the other way counts as inactive or inconclusive. Potency is the fitted concentration of half-maximal effect.

SMILES	BAZ2B block	Sfp PPTase inh	HP1b chromo inh	JMJD2A Tudor	G9a inh
COc1ccc(CCNC(=O)CCCCn2c(=O)c3ccccc3n(CC(=O)Nc3ccc(C)cc3C)c2=O)cc1OC	-1%	.	31%	-20%	8%[59 µM]
C/C(=N\Nc1ccc(F)cc1F)c1ccc(N2CCOCC2)cc1	-37%	4%	-10%	?	7.9µM*
COc1ccc(C2Nc3ccccc3C(=O)N2CCCN(C)C)cc1COc1ccc(NC(C)=O)cc1 (configuration not stated)	.	.	.	79µM*	.
CC(=O)Nc1sc(-c2ccc(Cl)cc2)nc1-c1ccccc1	2%	20%	33%	2%	-1%
CCOC(=O)C(CC)Sc1nc2c(c(=O)[nH]c(=O)n2C)n1C/C=C(/C)Cl (configuration not stated)	-3%	14µM*	-11%	18µM*	?
CC1CCN(C(=O)CCc2ccc(Oc3cc([N+](=O)[O-])cc([N+](=O)[O-])c3)cc2)CC1	28µM*	?	45µM*	13µM*	?
Cc1ccccc1N1CCN(C(=O)NCc2cccc(Cl)c2)CC1	7%	-19%	40%	-7%	-1%
CC1CCN(S(=O)(=O)c2ccc(NC(=O)Cc3cccs3)cc2)CC1	?	2%	1%	50µM*	?
COc1ccc(NC(=O)c2cc(-c3ccccc3F)no2)cc1	3%	.	49%	-1%	5%[59 µM]
O=[N+]([O-])c1ccc2c3n([n+]([O-])c2c1)CCN=C3c1ccc(Cl)cc1	50µM*	.	1%	?	-44%[2.33 µM]
Cc1nc(-c2ccc(Cl)cc2)sc1CCNC(=O)C(=O)Nc1ccccc1C#N	1%	.	21%[57 µM]	6%	1%[59 µM]
Cc1cccc(Nc2nc(N)c([N+](=O)[O-])c(N3CC(C)CC(C)C3)n2)c1 (configuration not stated)	?	-1%	?	?	?
CC1CCN(C(=O)COC(=O)c2cccs2)CC1	.	.	17%	-16%	.
NOCC(=O)O	?	.	16%	22µM*	6µM*!
Cc1cccnc1NC(=O)c1ccc2c(c1)OCO2	-8%	.	18%	5%	-3%
COc1cc(OC)c(C2Nc3cccc4cccc(c34)N2)c(OC)c1	35µM*	-17%	?	50µM*	28µM*
S=c1[nH]c(-c2ccccc2)cn1/N=C/c1ccncc1	-22%	79µM*	-24%[57 µM]	0.71µM*	1.6µM*
Cc1ccc(-c2n[nH]c(=S)n2C)cc1Cl	0%	?	-32%	3.2µM*	?
Cc1n[nH]c(=S)n(/N=C/c2ccccn2)c1=O	?	50µM*	-1%	2.8µM*	?
Cc1ccccc1/C=N/N1C(=O)CSC1=S	-27%	-16%	-5%	?	?
Cc1cccc(N2CCN(C(=O)c3ccc4c(c3)NC(=O)C(CSCc3ccc(F)cc3)N4)CC2C)c1 (configuration not stated)	-28%[57.1 µM]	56µM*	.	.	14µM*
CNCCCOc1ccc2c(c1)CCC2	50µM*	-6%	-37%	22µM*	50µM*
NC(=O)c1c(N)sc2c1CCCCC2	5%	22µM*	18µM*	?	8.9µM*
CCc1nc2ccc(C(=O)NCCc3ccc(OC)c(OC)c3)cc2nc1CC	-15%[57.1 µM]	1%	-7%	-17%	-6%
COc1cccc(CNC(=O)CCc2c(C)nc3c(c(C)nn3-c3ccc(C)c(C)c3)c2C)c1	4%	.	11%	-12%	-1%[59 µM]
SMILES	BAZ2B block	Sfp PPTase inh	HP1b chromo inh	JMJD2A Tudor	G9a inh
Cc1csc2c(N3CCN(C(=S)Nc4ccc(F)cc4F)CC3)ncnc12	-6%	-11%	20%	-4%	-37%
O=C(Nc1ccc(N2CCOCC2)c(S(=O)(=O)Nc2ccc(Cl)cc2)c1)c1cnccn1	?	5.6µM*	?	-31%	.
CC(C)NC(=O)N1CCC2(CC1)CCN(S(=O)(=O)c1ccccc1)CC2	.	19%	.	.	0%[12.7 µM]
CCCCN(Cc1nc2ccccc2c(=O)[nH]1)C(=O)COc1ccc(F)cc1Cl	5%	.	51%	-3%	-4%[12.7 µM]
CCCCCCCCCCCCOCCCN	.	4%	.	.	1%[12.7 µM]
O=C(NCCOc1ccc(F)cc1)C1CCC(=O)N(CCN2CCOCC2)C1 (configuration not stated)	-34%	12%	-11%	2%	45µM*
O=c1[nH]cc(N=Cc2cc([N+](=O)[O-])ccc2O)c(=O)[nH]1	-2%	-3%	.	.	.
COCC[N+]1(C)CCCCC1	-35%	5%	10%	?	4.5µM*
Cc1ccc(Nc2sc(C(=O)c3ccccc3)c(N)c2S(=O)(=O)c2ccccc2)cc1Cl	-31%	.	36%	-20%	-1%[59 µM]
N#C/C(=C/c1cc[nH]c1)C(N)=S	-33%	-10%	14%	-22%	?
CO/N=C(\C(=O)N[C@@H]1C(=O)N2C(C(=O)O)=C(COC(C)=O)CS[C@H]12)c1csc(N)n1	.	?	.	.	11µM*
O=C(Nc1ccc(Cl)cc1)[C@@H]1[C@@H]2C(=O)N(c3ccc4ccccc4c3)C(=O)[C@@H]2[C@H]2C=CC=NN21	?	40µM*	-4%	63µM*	3.2µM*
c1ccc2oc(SCc3cn4ccsc4n3)nc2c1	-12%	50µM*	2%	?	?
CC1CN(C(=O)CCC(=O)NCc2cccs2)c2cc(Cl)ccc2O1 (configuration not stated)	-15%	.	15%	5%	-8%[59 µM]
COc1ccccc1-n1c(=S)sc2c(=O)n(Cc3ccco3)c(SC)nc21	-38%	-1%	-34%	?	13µM*
